Here are results for eleven compounds from PubChem BioAssay (NCATS).

Results filed as inconclusive are left out. Activity calls are given as the source filed them. Unless noted, how the calls were made is not given here.

The nature of assay [1]: qHTS profiling of the MIPE4 collection as inhibitors of Plasmodium falciparum (3D7) proliferation (AID 743344).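 Further: scaled between DMSO vehicle wells and 0.29 µM artemisinin as full inhibition.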 The note with it: P. falciparum 3D7 in erythrocytes, SYBR Green DNA fluorescence, 72 h; at 28.5 µM unless noted. Put shortly: (§1)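 Parasite DNA was quantified by SYBR Green I fluorescence (ex 485, em 535 nm) after overnight lysis in saponin/Triton buffer at room temperature. Cultures at 0.3% parasitemia and 2.5% hematocrit were first exposed to compound for 72 h at 37 C; signals were normalised to artemisinin (0.29 uM) and vehicle wells.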

The nature of assay [2]: qHTS profiling of the MIPE4 collection as inhibitors of Plasmodium falciparum (DD2) proliferation (AID 743345). Particulars: P. falciparum Dd2 in erythrocytes, SYBR Green DNA, 72 h; at 28.5 µM unless noted. Put shortly: as §1
In general terms: Quantitative high-throughput screening tests each substance at several concentrations.

Assay [3] in a line: qHTS profiling of the MIPE4 collection as inhibitors of Plasmodium falciparum (DD2) proliferation (Rep 2) (AID 743346). Particulars: P. falciparum Dd2 in erythrocytes, SYBR Green DNA, 72 h; at 28.5 µM unless noted. The procedure, abridged:
as §1

A short description of assay [4]: qHTS profiling of the MIPE4 collection as inhibitors of Plasmodium falciparum (HB3) proliferation (AID 743347).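 Further: plate controls were DMSO vehicle wells for no effect and artemisinin wells for full effect.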 Particulars: P. falciparum HB3 in erythrocytes, SYBR Green DNA, 72 h; at 28.5 µM unless noted. Put shortly:
as §1

The nature of assay [5]: High-throughput drug toxicity screening in the BPDCN cell line Gen2.2 (AID 1224824).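 Further: cells exposed to compounds for 48 h before reading.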 Particulars: Gen2.2 BPDCN cells; at 45.8 µM (top of the series) unless noted. The procedure, abridged:
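Readout is ATP luminescence from Gen2.2 cells after two days of drug exposure in serum-containing medium at 37 °C. Values express percent activity, with vehicle defining full signal and 9.2 uM bortezomib defining zero.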

Assay [6] in a line: High-throughput drug toxicity screening in the BPDCN cell line Cal-1 (AID 1224825). Particulars: Cal-1 BPDCN cell viability, qHTS; at 45.8 µM (top of the series) unless noted. Put shortly:
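CellTiter-Glo luminescence after 48 h compound exposure; percent activity scaled with DMSO as 100% and bortezomib (9.2 uM final) as 0%. Cal-1 cells seeded at 500/well in RPMI, 10% FBS, no phenol red.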

The nature of assay [7]: qHTS assay for measurement of the activity of small molecule inhibitors on Zika virus induced Caspase-3 activity in human iPSC derived neural progenitor cells (hNPCs) (AID 1224857; active means well fitted curve in the direction sought with a large enough effect; an effect the other way counts as inactive or inconclusive; further: % of control where 0% means no effect; nearly all actives have a fitted effect of over 65% in size). Put shortly: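 Pretreat hNPCs with compound 1 h; infect ZIKV 2 FFU/cell; 6 h 37 C, 5% CO2; Caspase-Glo 3/7, 30 min RT; luminescence; normalize to no-virus and virus-only wells.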
A short description of assay [8]: qHTS assay for measurement of the activity of small molecule inhibitors on Zika virus induced Caspase-3 activity in human astrocytoma cells (AID 1224859; active means well fitted curve in the direction sought with a large enough effect; an effect the other way counts as inactive or inconclusive;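 further: plate controls were ZIKV-infected untreated cells for no effect and uninfected cells for full effect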). Put shortly:
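Human SNB-19 astrocytoma cells in RPMI 1640 with 10% FBS receive compound one hour ahead of Zika virus at 2 FFU/cell. After 6 h infection, caspase-3/7 activity is detected by Caspase-Glo luminescence.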

The nature of assay [9]: qHTS Assay for Identifying Gametocytocidal Compounds (AID 743244; active means well fitted curve in the direction sought with a large enough effect; an effect the other way counts as inactive or inconclusive; further: potency means the concentration at half of the fitted maximal effect). Particulars: P. falciparum 3D7 stage III-V gametocytes, alamarBlue, 72 h; max response: stronger effect = lower value. Put shortly: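 Compounds are pinned into medium, gametocytes (stage III–V, 3D7, 20,000 cells/well) added, and plates held 72 h at 37 °C in 5% CO2. AlamarBlue follows for 24 h before fluorescence reading.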

A short description of assay [10]: qHTS profiling for inhibitors of Plasmodium falciparum (3D7) proliferation (AID 743322).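 Further: infected erythrocytes exposed to compound for 72 h before lysis; 100% = DMSO vehicle wells and 0% = 0.29 µM artemisinin.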 Particulars: P. falciparum 3D7 proliferation; at 28.7 µM (top of the series). The procedure, abridged: as §1
Assay [11] is described as follows: qHTS profiling for inhibitors of Plasmodium falciparum (DD2) proliferation (AID 743323). The note with it: lower = more inhibition; at 28.7 µM (top of the series). Put shortly:
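Parasite DNA quantified by SYBR Green fluorescence (ex 485, em 535 nm) after saponin/Triton lysis and overnight dark incubation. Cultures: 0.3% parasitemia, 2.5% hematocrit, 72 h, 37 C; data scaled between DMSO and 0.29 uM artemisinin.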

The nature of assay [12]: qHTS profiling for inhibitors of Plasmodium falciparum (HB3) proliferation (AID 743324; active means well fitted curve in the direction sought with a large enough effect; an effect the other way counts as inactive or inconclusive;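 further: 100% = DMSO vehicle wells and 0% = artemisinin-treated control wells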). Particulars: Plasmodium falciparum HB3 blood-stage proliferation; at 28.7 µM (top of the series). The procedure, abridged:
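SYBR Green fluorescence (485 ex/535 em) of lysed cultures, incubated overnight at room temperature in the dark, quantifies parasite DNA. Infected erythrocytes at 0.3% parasitemia and 2.5% hematocrit were exposed 72 h; values normalized to DMSO and 0.29 uM artemisinin controls.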

`Cc1c(C)n(Cc2ccc(-c3ccccc3C(=O)O)cc2)c2ccc(C(=O)N[C@@H](C)c3ccc([N+](=O)[O-])cc3)cc12` had a parasite growth, % of DMSO control in assay [1] of 25.4%. This compound gave a parasite growth remaining, % of DMSO control (lower = more inhibition) in assay [2] of 30.3%. The parasite growth, % of control (lower = inhibition) in assay [3] was determined as 20.8%. This compound returned a growth, % of control in assay [4] of 7.19%. Also, in [5], the cell viability, % of control (lower = more cytotoxic) is 21.6%. The viability (% of control) in assay [6] was 8.82%. In addition, the Potency result in assay [7] and in assay [8] was “inactive” each time.
As for `CC(C)c1cc(C(=O)N2Cc3ccc(CN4CCN(C)CC4)cc3C2)c(O)cc1O`, the parasite growth, % of DMSO control in [1] stood at 5.55%. The same compound had a parasite growth remaining, % of DMSO control (lower = more inhibition) in assay [2] of 7.69%. For the same compound, the parasite growth, % of control (lower = inhibition) in assay [3] is 9.28%. For the same compound, the growth, % of control in assay [4] is 2.52%. In addition, the cell viability, % of control (lower = more cytotoxic) in assay [5] was determined as 29.3%. Also, the viability (% of control) in [6] turned out to be 15%. The Potency entry in [7] and in assay [8] was “inactive” each time.
As to `NC(=O)Nc1cc(-c2cccc(F)c2)sc1C(=O)N[C@H]1CCCNC1`, the Potency in [9] was 18.7 µM (active). For the same compound, the remaining parasite growth % (stronger effect = lower value) in [10] is -0.937%. The compound also returned an activity, percent of control in assay [11] of 5.1%. Further, the remaining proliferation (% of control), lower = more inhibition in assay [12] stood at 0.699%. The parasite growth, % of DMSO control in assay [1] came to 7.3%. Also, the parasite growth remaining, % of DMSO control (lower = more inhibition) in [2] stood at 10.6%. Further, the parasite growth, % of control (lower = inhibition) in assay [3] stood at 15.5%. In addition, in [4], the growth, % of control was found to be 6.42%. For the same compound, the cell viability, % of control (lower = more cytotoxic) in assay [5] amounted to 7.53%. In addition, the viability (% of control) in [6] was determined as 4.12%. The Potency entry in assay [7] was “inactive”.
Consider `CCCCCCCCCC(=O)N[C@@H](Cc1c[nH]c2ccccc12)C(=O)N[C@H](CC(N)=O)C(=O)N[C@@H](CC(=O)O)C(=O)N[C@@H]1C(=O)NCC(=O)N[C@@H](CCCN)C(=O)N[C@@H](CC(=O)O)C(=O)N[C@H](C)C(=O)N[C@@H](CC(=O)O)C(=O)NCC(=O)N[C@H](CO)C(=O)N[C@@H]([C@@H](C)CC(=O)O)C(=O)N[C@@H](CC(=O)c2ccccc2N)C(=O)O[C@@H]1C`, for which the parasite growth, % of DMSO control in [1] was 409%. The compound further showed a parasite growth remaining, % of DMSO control (lower = more inhibition) in assay [2] of 96.7%. The parasite growth, % of control (lower = inhibition) in assay [3] was 108%. The growth, % of control in [4] was found to be 299%. Moreover, the cell viability, % of control (lower = more cytotoxic) in assay [5] worked out at 128%. The viability (% of control) in assay [6] was 108%. Besides, the Potency result in [7] and in assay [8] was “inactive” each time.
In the case of `COc1ccc(-n2nc(C(N)=O)c3c2C(=O)N(c2ccc(N4CCCCC4=O)cc2)CC3)cc1`, the parasite growth, % of DMSO control in [1] amounted to 53.4%. In addition, the parasite growth remaining, % of DMSO control (lower = more inhibition) in assay [2] came to 82.6%. Also, the growth, % of control in assay [4] is 83.4%. Further, in [5], the cell viability, % of control (lower = more cytotoxic) is 150%. Besides, the viability (% of control) in assay [6] came out at 104%. The Potency entry in assay [7] and in assay [8] was “inactive” in each case.
Turning to `NC1(Cc2ccc(Cl)cc2)CCN(c2ncnc3[nH]ccc23)CC1`, the parasite growth, % of DMSO control in assay [1] amounted to 19.2%. The parasite growth remaining, % of DMSO control (lower = more inhibition) in assay [2] turned out to be 31.6%. Moreover, the growth, % of control in assay [4] stood at 5.59%. In addition, the cell viability, % of control (lower = more cytotoxic) in assay [5] worked out at 12.2%. The viability (% of control) in [6] is 22.9%. For the same compound, the Potency entry in [7] and in assay [8] was “inactive” throughout.
`O=C1CCC[C@@H]2[C@H]3CCC[N+]4([O-])CCC[C@@H](CN12)[C@@H]34` (some centres undefined) came in with a parasite growth, % of DMSO control in assay [1] of 64.9%. The compound further came in with a parasite growth remaining, % of DMSO control (lower = more inhibition) in assay [2] of 33.8%. The parasite growth, % of control (lower = inhibition) in assay [3] was 61.6%. This compound registered a growth, % of control in [4] of 68.6%. The cell viability, % of control (lower = more cytotoxic) in assay [5] worked out at 92.5%. Further, the viability (% of control) in [6] stood at 100%. Further, the Potency result in [7] and in assay [8] was “inactive” each time.
Compound `CC1(C)CC(=O)c2c(C(F)(F)F)nn(-c3ccc(C(N)=O)c(NC4CCC(OC(=O)CN)CC4)c3)c2C1` (centres undefined) displayed a parasite growth, % of DMSO control in assay [1] of 7.32%. For the same compound, the parasite growth remaining, % of DMSO control (lower = more inhibition) in [2] was 8.43%. In addition, the parasite growth, % of control (lower = inhibition) in [3] came out at 11.6%. Besides, the growth, % of control in [4] is 4.41%. Moreover, in [5], the cell viability, % of control (lower = more cytotoxic) stood at 1.95%. Further, the viability (% of control) in [6] was found to be 13.9%. The Potency entry in assay [7] and in assay [8] was “inactive” throughout.
As to `CC1(C)O[C@@H]2C[C@@H]3[C@H]4C[C@@H](F)C5=CC(=O)C=C[C@]5(C)[C@@]4(F)[C@@H](O)C[C@]3(C)[C@]2(C(=O)CO)O1`, in assay [1], the parasite growth, % of DMSO control worked out at 53.6%. The compound further registered a parasite growth remaining, % of DMSO control (lower = more inhibition) in assay [2] of 97%. In addition, in assay [3], the parasite growth, % of control (lower = inhibition) stood at 53.7%. This compound displayed a growth, % of control in assay [4] of 76%. Also, the cell viability, % of control (lower = more cytotoxic) in assay [5] amounted to 45.3%. For the same compound, in assay [6], the viability (% of control) was found to be 54.5%. The Potency entry in assay [7] and in [8] was “inactive” each time.
With `Cc1cccc(C=NNc2cc(N3CCOCC3)nc(OCCc3ccccn3)n2)c1`, the remaining parasite growth % (stronger effect = lower value) in assay [10] was determined as 3.29%. Also, in [11], the activity, percent of control was 8.46%. In [12], this compound gave a remaining proliferation (% of control), lower = more inhibition of 1.85%. The parasite growth, % of DMSO control in [1] worked out at 5.56%. The parasite growth remaining, % of DMSO control (lower = more inhibition) in [2] stood at 15.2%. In addition, in [3], the parasite growth, % of control (lower = inhibition) was found to be 11.8%. In assay [4], the growth, % of control stood at 4.79%. The cell viability, % of control (lower = more cytotoxic) in assay [5] is 60.1%. Further, the viability (% of control) in assay [6] came to 63.7%. Moreover, the Potency result in assay [7] was “inactive”.
Take `Cc1coc2c1C(=O)C(=O)c1c-2ccc2c1CCCC2(C)C`: the parasite growth, % of DMSO control in assay [1] stood at 5.71%. This compound also registered a parasite growth remaining, % of DMSO control (lower = more inhibition) in assay [2] of 9.98%. Moreover, the growth, % of control in [4] came to 4.66%. Moreover, the cell viability, % of control (lower = more cytotoxic) in assay [5] amounted to 93.2%. Besides, the viability (% of control) in [6] was found to be 83.1%. Besides, in assay [7], the Potency entry was “inactive”.
